Here are results for 53 compounds from ChEMBL document CHEMBL4513216, “Probing the Open Global Health Chemical Diversity Library for Multistage-Active Starting Points for Next-Generation Antimalarials” (ACS Infect Dis, 2020).

Molecules are shown by their SMILES. The campaign covered roughly 69,000 compounds. About 8,600 (12%) showed an effect of 50% or more. Many of the other results were omitted from the sample, so strong results are more common in it than they were.

The assay has as its system Plasmodium berghei. As to the kind of experiment: Screen against P. berghei liver stage (PbLuc), transformed with Luciferase, at 10uM. The format is functional, HepG2. As to conditions: tested at 10 uM.
For the compound `COCCN1CCC2(COCCN(Cc3ccc4c(c3)OCO4)C2)C1` (stereo not drawn), the INHIBITION stood at 46.7%.

Regarding `CN1CC(=O)N(c2cccnc2)CC12CCN(C(=O)c1cccnc1)C2` (stereo not drawn), the INHIBITION is given as -13.3%.

Regarding `Cc1nccc(NCc2cncc3c2CCN(CCN(C)C)C3)n1`, the INHIBITION was 29.4%.

Turning to `Nc1nc2c(c3c1C(=O)NC3=O)CCCC2`, the INHIBITION is recorded as 70.7%.

With `CCN(CC)CCCC(C)NC(=O)c1cccnc1-n1cccn1` (stereo not drawn), the INHIBITION was -7.13%.

As for `Cc1nc2cc(-c3nccn3C)nn2c(N2CCCC(CO)C2)c1C` (stereo not drawn), the INHIBITION worked out at -15.9%.

Take `CC(C)(C)c1ncc(S(C)(=O)=O)c(C2CCCNC2)n1` (stereo not drawn): the INHIBITION is on record as 25.3%.

`CCCC(C)C(=O)NCc1cn2cc(Br)ccc2n1` (stereo not drawn): the INHIBITION is recorded as -19%.

Regarding `Cc1nc(CN(C)S(=O)(=O)c2ccccc2Br)no1`, the INHIBITION is on record as 58.1%.

Consider `N#Cc1cc(Br)ccc1NC1CCN(CC(N)=O)CC1`, for which the INHIBITION was 45.4%.

As for `COc1c(CNCC(O)c2ccccc2)c(C(C)C)nn1C` (stereo not drawn), the INHIBITION is on record as 3.73%.

As for `O=C(CCC(=O)Nc1nnc(C(F)(F)F)s1)NCC1CCCO1` (stereo not drawn), the INHIBITION was 0.207%.

For the compound `Cc1cc(C(=O)Nc2ccc3c(c2)N(C)CCN(C)C3)on1`, the INHIBITION came to 44.2%.

For `CC(C)(C)c1nc(CNC2CCN(S(C)(=O)=O)CC2)cs1`, the INHIBITION is listed as 20.6%.

As to `CN1CCN(c2ccc(NCc3ccsc3)cn2)CC1`, the INHIBITION is recorded as 69.3%.

`CCn1cc(S(=O)(=O)Nc2nc3c(s2)CC(C)CC3)cn1` (stereo not drawn): the INHIBITION was 11.7%.

On to `Cc1cc(N2CCOC(c3ccccn3)C2)nc(N)n1` (stereo not drawn), for which the INHIBITION is listed as 2.6925%.

Turning to `CCc1ccc(C(=O)N2CCCC2c2nnc3n2CCCCC3)o1` (stereo not drawn), the INHIBITION is given as 57.7%.

Consider `CCc1nc(C2CCCN2C(=O)c2cnc3n[nH]c(C)c3c2)no1` (stereo not drawn), for which the INHIBITION is listed as 27%.

For the compound `CCN(CC)S(=O)(=O)NCC1COc2ccccc2O1` (stereo not drawn), the INHIBITION was 36.9%.

Turning to `CCc1n[nH]c(C2CN(C(=O)c3ccnc(C4CC4)n3)CCO2)n1` (stereo not drawn), the INHIBITION was 31.3%.

Turning to `CCOc1ccccc1N1CCN(CC2(O)CCCNC2)CC1` (stereo not drawn), the INHIBITION came out at 29.2%.

With `Cn1cnc(S(=O)(=O)N2C[C@H]3CN(Cc4cccnc4)C[C@H]3C2)c1`, the INHIBITION is 49.1%.

As to `CNC(=O)CC1CC2(CCN(c3ncccn3)CC2)c2ccccc21` (stereo not drawn), the INHIBITION amounted to 55.6%.

On to `COc1ccc(F)cc1CSCC(=O)N(CCC#N)CCC#N`, for which the INHIBITION is -28.8%.

Regarding `CCC(C)NS(=O)(=O)c1ccc(C(=O)NC2(C#N)CCC2)cc1` (stereo not drawn), the INHIBITION worked out at 3.13%.

Regarding `CC1COCCN1Cc1noc(C(C)(C)C)n1` (stereo not drawn), the INHIBITION was found to be 38.7%.

As for `CCOc1c(Br)cc(CNCCc2nnc3n2CCCCC3)cc1OC`, the INHIBITION is 55.4%.

In the case of `Cc1cnn(C2CCN(Cc3ccccc3)C2)c1N` (stereo not drawn), the INHIBITION is 56.1%.

Turning to `O=C(COc1ccccc1F)NCCC(O)c1ccoc1` (stereo not drawn), the INHIBITION came to -16.9%.

In the case of `Cc1nc(CNC(=O)NCC(O)c2ccccc2)cs1` (stereo not drawn), the INHIBITION came to 11.2%.

With `CNc1cc(N2CCCC2CNCc2cnc(C)cn2)ncn1` (stereo not drawn), the INHIBITION is on record as 7.7%.

Turning to `CC(C)N1CCC(C(=O)N(C)C(C)c2ccon2)CC1` (stereo not drawn), the INHIBITION is on record as 1.94%.

Take `Cn1cc(CNCCNc2ncc(Cl)cc2Cl)cn1`: the INHIBITION is recorded as -14.5%.

In the case of `CCN1CCC2(COCc3c(C)nc(N(C)C)nc32)C1` (stereo not drawn), the INHIBITION is given as 2.59%.

Turning to `CN(CCN1CCCC1=O)S(=O)(=O)CC1CCCC1`, the INHIBITION came to 88%.

Consider `CCc1cnc(CN(C)C(=O)NC2CCN(CC3CC3)C2)s1` (stereo not drawn), for which the INHIBITION was 39.2%.

For the compound `Cc1noc(C2CCCN(Cn3cc(Cl)cn3)C2)n1` (stereo not drawn), the INHIBITION was -9.39%.

For `Oc1nc(N2CCOCC2)nc2c1CCN(Cc1cccnc1)CC2`, the INHIBITION was 23.3%.

Take `Cn1cc(N2C(=O)CC[C@@H]3[C@H]2CCN3Cc2nccs2)cn1`: the INHIBITION was 22.4%.

For the compound `COc1cc(NC(=O)N(C)CC2CC2)ncn1`, the INHIBITION amounted to 1.84%.

Turning to `Cc1ccc(CN2CCC3(CCC(=O)N3CC(=O)N(C)C)CC2)s1`, the INHIBITION is -29.5%.

Take `O=C(c1n[nH]c2c1CN(C1CCOC1)CC2)N1CCOCC1` (stereo not drawn): the INHIBITION came out at 9.97%.

As to `CS(=O)(=O)CCn1ccc(NC(=O)CCc2cccc(F)c2)n1`, the INHIBITION is on record as 13.8%.

In the case of `COc1cc(OC)cc(C2(O)CCN(Cc3ncc(C)o3)CC2)c1`, the INHIBITION is 50.9%.

Consider `Cc1csc2c(C3CCN(C(=O)Cn4cncn4)CC3)nc(C)n12`, for which the INHIBITION is given as 32.3%.

Turning to `CCOCc1ccc(CNC2=NCCCN2)cc1`, the INHIBITION is reported as 47.1%.

Regarding `O=C1NC(=O)c2c3c(nc(O)c21)CCCC3`, the INHIBITION was 29.3%.

For the compound `CC(NC1CCSCC1)c1ccccc1-n1cccn1` (stereo not drawn), the INHIBITION is listed as -4.12%.

For `CN1CCCC2(CCN(Cc3cncn3C3CCCCC3)C2)C1=O` (stereo not drawn), the INHIBITION amounted to 62.1%.

For the compound `CCN1CCCC1CNCc1cc2cc(C)c(C)cc2[nH]c1=O` (stereo not drawn), the INHIBITION is -29.9%.

`CC(C)N1CCC2(CC1)CC(NS(C)(=O)=O)c1ccccc1O2` (stereo not drawn): the INHIBITION amounted to -12.2%.

`CCC(C)NC(=O)CCNC(=O)Nc1ccc(-n2cncn2)c(F)c1` (stereo not drawn): the INHIBITION is reported as 22.69%.
